Inconclusive results are not listed. Activity calls are given as the source filed them. The call rests on the fitted dose curve; in most records, active means well fitted cell-killing curve with a large enough effect; inconclusive means small, poorly fitted or top-dose-only effect, or effect the other way; inactive means flat fitted curve, though single readings scatter.
What was measured:
Experiment in all cases: Primary qHTS to identify gynecologic anti-cancer compounds using libraries of approved drugs and bioactive compounds (AID 1345084); further: nearly all actives have a fitted effect of over 55% in size
CAOV3 = details: Gynecologic cancer cell panel viability, ATPlite luminescence, 48 h; series mostly up to 57.5 µM
In short: (§1)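 ATP-based viability (ATPlite), 1,000 cells/well, 16 h pre-incubation, 48 h compound at 37 C, 5% CO2, 15 min RT before read.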

CASKI = details: Gynecologic cancer cell panel viability, ATPlite luminescence, 48 h; series mostly up to 57.5 µM
In short: as §1

Es-2 = details: Gynecologic cancer cell panel viability, ATPlite luminescence, 48 h; series mostly up to 57.5 µM
In short: as §1

HeLa = details: Gynecologic cancer cell panel viability, ATPlite luminescence, 48 h; series mostly up to 57.5 µM
In short: as §1

Hek293T = details: Gynecologic cancer cell panel viability, ATPlite luminescence, 48 h, control line for the selectivity index; series mostly up to 57.5 µM
In short: as §1

JEG-3 = details: Gynecologic cancer cell panel viability, ATPlite luminescence, 48 h; series mostly up to 57.5 µM
In short: as §1

OV90 = details: Gynecologic cancer cell panel viability, ATPlite luminescence, 48 h; series mostly up to 57.5 µM
In short: as §1

PA-1 = details: Gynecologic cancer cell panel viability, ATPlite luminescence, 48 h; series mostly up to 57.5 µM
In short: as §1

SKOV3 = details: Gynecologic cancer cell panel viability, ATPlite luminescence, 48 h; series mostly up to 57.5 µM
In short: as §1

Tov-21-G = details: Gynecologic cancer cell panel viability, ATPlite luminescence, 48 h; series mostly up to 57.5 µM
In short: as §1

Tov112D = details: Gynecologic cancer cell panel viability, ATPlite luminescence, 48 h; series mostly up to 57.5 µM
In short: as §1
On the % scale 0 is the no-effect control and ±100 the full control effect.

O=C(/C=C/c1ccc(O)cc1)O[C@H]1[C@@H]2C=CO[C@@H](O[C@@H]3O[C@H](CO)[C@@H](O)[C@H](O)[C@H]3O)[C@@H]2[C@@]2(CO)O[C@@H]12
inactive: Potency (CAOV3) | Potency (CASKI) | Potency (Es-2) | Potency (HeLa) | Potency (Hek293T) | Potency (JEG-3) | Potency (OV90) | Potency (PA-1) | Potency (SKOV3) | Potency (Tov-21-G) | Potency (Tov112D)

O=C(O)CCc1cc2ccoc2cc1O[C@@H]1O[C@H](CO[C@@H]2OC[C@](O)(CO)[C@H]2O)[C@@H](O)[C@H](O)[C@H]1O
inactive: Potency (CAOV3) | Potency (CASKI) | Potency (Es-2) | Potency (HeLa) | Potency (Hek293T) | Potency (JEG-3) | Potency (OV90) | Potency (PA-1) | Potency (SKOV3) | Potency (Tov-21-G) | Potency (Tov112D)

C=C[C@H]1[C@H](O[C@@H]2O[C@H](CO)[C@@H](O)[C@H](O)[C@H]2O)OC=C(C(=O)OC)[C@H]1C[C@@H]1N[C@H](C(=O)O)Cc2c1[nH]c1ccccc21
inactive: Potency (CAOV3) | Potency (CASKI) | Potency (Es-2) | Potency (HeLa) | Potency (Hek293T) | Potency (JEG-3) | Potency (OV90) | Potency (PA-1) | Potency (SKOV3) | Potency (Tov-21-G) | Potency (Tov112D)

O=C(NCc1ccc(OC(F)(F)F)cc1)C1c2ccccc2C(=O)N1C1CCOCC1 (stereo not given)
inactive: Potency (CAOV3) | Potency (CASKI) | Potency (Es-2) | Potency (HeLa) | Potency (Hek293T) | Potency (JEG-3) | Potency (OV90) | Potency (PA-1) | Potency (SKOV3) | Potency (Tov-21-G) | Potency (Tov112D)

OC[C@H]1O[C@@H](OC(CCCCc2ccc(O)cc2)CCc2ccc(O)cc2)[C@H](O[C@@H]2OC[C@](O)(CO)[C@H]2O)[C@@H](O)[C@@H]1O (stereo not given in full)
inactive: Potency (CAOV3) | Potency (CASKI) | Potency (Es-2) | Potency (HeLa) | Potency (Hek293T) | Potency (JEG-3) | Potency (OV90) | Potency (PA-1) | Potency (SKOV3) | Potency (Tov-21-G) | Potency (Tov112D)

CC(/C=C/C1(O)C2(C)COC1(C)CC(=O)C2)O[C@@H]1O[C@H](CO)[C@@H](O)[C@H](O)[C@H]1O (stereo not given in full)
inactive: Potency (CAOV3) | Potency (CASKI) | Potency (Es-2) | Potency (HeLa) | Potency (Hek293T) | Potency (JEG-3) | Potency (OV90) | Potency (PA-1) | Potency (SKOV3) | Potency (Tov-21-G) | Potency (Tov112D)

COc1ccc([C@H]2Cc3cccc(O)c3C(=O)O2)cc1
inactive: Potency (CAOV3) | Potency (CASKI) | Potency (Es-2) | Potency (HeLa) | Potency (Hek293T) | Potency (JEG-3) | Potency (OV90) | Potency (PA-1) | Potency (SKOV3) | Potency (Tov-21-G) | Potency (Tov112D)

CC1OC(OC2C(C)OC(OC3C(OC(=O)/C=C/c4ccc(O)cc4)C(CO)OC(OC4(COC(=O)/C=C/c5ccc(O)cc5)OC(CO)C(O)C4O)C3OC3OCC(O)(CO)C3O)C(O)C2O)C(O)C(O)C1O (stereo not given)
inactive: activity change, negative = cytotoxicity (CAOV3) -2.97% [at 11.6 µM] | activity change, negative = cytotoxicity (CASKI) 10% [at 11.6 µM] | activity change, negative = cytotoxicity (Es-2) -0.759% [at 11.6 µM] | activity change, negative = cytotoxicity (HeLa) -8.01% [at 11.6 µM] | activity change, negative = cytotoxicity (Hek293T) 0.502% [at 11.6 µM] | activity change, negative = cytotoxicity (JEG-3) 2.4% [at 11.6 µM] | activity change, negative = cytotoxicity (OV90) 8.76% [at 11.6 µM] | activity change, negative = cytotoxicity (PA-1) -0.866% [at 11.6 µM] | activity change, negative = cytotoxicity (SKOV3) 28.4% [at 11.6 µM] | activity change, negative = cytotoxicity (Tov-21-G) 1.37% [at 11.6 µM] | activity change, negative = cytotoxicity (Tov112D) -2.2% [at 11.6 µM]

CC1CCC2C(C)(C)C(O)CCC2(C)C12Cc1c(O)cc3c(c1O2)CN(C(CCC(N)=O)C(=O)O)C3=O (stereo not given)
inactive: Potency (CAOV3) | Potency (CASKI) | Potency (Es-2) | Potency (HeLa) | Potency (Hek293T) | Potency (JEG-3) | Potency (OV90) | Potency (PA-1) | Potency (SKOV3) | Potency (Tov-21-G) | Potency (Tov112D)

CC(C)C(C#N)O[C@@H]1O[C@H](CO[C@@H]2OC[C@](O)(CO)[C@H]2O)[C@@H](O)[C@H](O)[C@H]1O (stereo not given in full)
inactive: Potency (CAOV3) | Potency (CASKI) | Potency (Es-2) | Potency (HeLa) | Potency (Hek293T) | Potency (JEG-3) | Potency (OV90) | Potency (PA-1) | Potency (SKOV3) | Potency (Tov-21-G) | Potency (Tov112D)

CCNC(=O)CCC/C=C\C[C@@H]1[C@@H](/C=C/C(O)CCc2ccccc2)[C@@H](O)C[C@@H]1O (stereo not given in full)
inactive: Potency (CAOV3) | Potency (CASKI) | Potency (Es-2) | Potency (HeLa) | Potency (Hek293T) | Potency (JEG-3) | Potency (OV90) | Potency (PA-1) | Potency (SKOV3) | Potency (Tov-21-G) | Potency (Tov112D)

COc1c2c(c(C)c3c1C(=O)OC3)O[C@@]1(C)C[C@@H](O)[C@]34O[C@](OC)(CC[C@]3(C)[C@H]1C2)OC4(C)C
inactive: Potency (CAOV3) | Potency (CASKI) | Potency (Es-2) | Potency (HeLa) | Potency (Hek293T) | Potency (JEG-3) | Potency (OV90) | Potency (PA-1) | Potency (SKOV3) | Potency (Tov-21-G) | Potency (Tov112D)

C[C@@H]1CCC2C(C)(C)[C@H](O)CC[C@]2(C)[C@@]12Cc1c(O)cc3c(c1O2)CN(CCO)C3=O (stereo not given in full)
inactive: Potency (CAOV3) | Potency (CASKI) | Potency (Es-2) | Potency (HeLa) | Potency (Hek293T) | Potency (JEG-3) | Potency (OV90) | Potency (PA-1) | Potency (SKOV3) | Potency (Tov-21-G) | Potency (Tov112D)

COCCN(C)Cc1ccc2nc3sc(C(=O)N(C)C4CCCCC4)cn3c2c1
inactive: Potency (CAOV3) | Potency (CASKI) | Potency (Es-2) | Potency (HeLa) | Potency (Hek293T) | Potency (JEG-3) | Potency (OV90) | Potency (PA-1) | Potency (SKOV3) | Potency (Tov-21-G) | Potency (Tov112D)

CCCCCCc1cccc(NC(=O)[C@H](N)CCP(=O)(O)O)c1
inactive: activity change, negative = cytotoxicity (CAOV3) 5.39% [at 11.6 µM] | activity change, negative = cytotoxicity (CASKI) 0.791% [at 11.6 µM] | activity change, negative = cytotoxicity (Es-2) 1.07% [at 11.6 µM] | activity change, negative = cytotoxicity (HeLa) 2.94% [at 11.6 µM] | activity change, negative = cytotoxicity (Hek293T) -0.817% [at 11.6 µM] | activity change, negative = cytotoxicity (JEG-3) 8.47% [at 11.6 µM] | activity change, negative = cytotoxicity (OV90) 3.38% [at 11.6 µM] | activity change, negative = cytotoxicity (PA-1) 2.71% [at 11.6 µM] | activity change, negative = cytotoxicity (SKOV3) -0.133% [at 11.6 µM] | activity change, negative = cytotoxicity (Tov-21-G) -2.84% [at 11.6 µM] | activity change, negative = cytotoxicity (Tov112D) 3.09% [at 11.6 µM]
